Two molecules from PubChem BioAssay AID651919 (Sanford-Burnham Center for Chemical Genomics, 2012) can be followed below.

In this assay the target is C-X-C chemokine receptor type 6 (Homo sapiens) (UniProt O00574). Description: antagonism of CXCR6 versus CXCR5 signaling – cell-based, CHO-K1 PathHunter beta-arrestin, luminescence, set 4, selectivity assay for CXCR6 antagonist project, profiling panel (AID 651919). The note with it: run 4, at 79 µM (top of the series).
C-X-C chemokine receptor type 6 (Homo sapiens), sequence (O00574 whole entry, looked up): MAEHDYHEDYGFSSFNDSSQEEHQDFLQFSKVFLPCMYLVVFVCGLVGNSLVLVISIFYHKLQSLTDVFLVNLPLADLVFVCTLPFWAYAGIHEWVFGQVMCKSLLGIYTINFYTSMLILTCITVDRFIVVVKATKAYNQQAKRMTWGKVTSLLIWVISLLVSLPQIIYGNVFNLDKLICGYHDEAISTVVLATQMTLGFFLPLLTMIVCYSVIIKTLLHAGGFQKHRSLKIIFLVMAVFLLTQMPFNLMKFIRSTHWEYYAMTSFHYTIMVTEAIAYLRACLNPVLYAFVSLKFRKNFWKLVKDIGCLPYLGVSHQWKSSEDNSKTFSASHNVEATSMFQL

In turn, `COc1cc(C(=O)NC2CC3CCCC(C2)N3CC(=O)Nc2ccccc2)cc(OC)c1OC` (configuration not stated) showed an inhibition of 92.9%. As for `COc1cc(C(=O)NC2CC3CCCC(C2)N3CC(=O)Nc2ccccc2Cl)cc(OC)c1OC` (configuration not stated), the figure is 99%.

What is called inhibition is how much of the control response was suppressed.
